The values below come from PubChem BioAssay AID720519 (National Center for Advancing Translational Sciences (NCATS), 2013).

Each structure is given as a SMILES string. Results filed as inconclusive are left out. Where a call stands in place of a potency, no number is given. Active and inactive are the calls of the source. Calls follow the shape of the dose curve; as a rule, active = well fitted activation curve with a large enough effect; inconclusive = small, poorly fitted or top-dose-only effect; inactive = flat fitted curve, though single readings scatter.

This assay in a line: qHTS for Inhibitors of Cell Surface uPA Generation: Confirmatory Assay for Cherry-picked Compounds. To be noted: cell surface uPA activity generation, qHTS confirmation; series mostly up to 115 µM. The method, boiled down:
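RAW 264.7 cells at 4000/well, incubated overnight, then treated with compounds. After 24 h at 37 C, viability was read by ATPlite luminescence. An increase in signal indicates blocked uPA-dependent LF entry.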
As for `CCc1ccccc1NC(=O)CN(C)C(=O)CSc1nnc(Nc2cccc(C)c2C)s1`, the Potency entry was “inactive”.
With `COCCNC(=O)C(c1c[nH]c2ccccc12)N(C(=O)c1snc(C(N)=O)c1N)c1cccc(OC)c1` (stereo unspecified) the entry was “inactive”; with `COc1cccc(-n2c(SCC(=O)Nc3cc(C)on3)nc3c([nH]c4ccccc43)c2=O)c1`, “inactive”; with `CC(=O)Nc1ccc(NC(=O)CCCCCN2C(=O)c3ccccc3C2=O)cc1`, “inactive”.
For the compound `COc1ccccc1N1CCN(C(=O)CCC(=O)N2CCN(c3ccc(F)cc3)CC2)CC1`, the Potency entry is “inactive”.
For `O=C(CCCOc1ccc(Cl)cc1Cl)NCc1ccncc1` the value was “inactive”; for `COc1ccc(C(=O)OCC(=O)N(C)C2CCS(=O)(=O)C2)cc1S(=O)(=O)N(C)Cc1ccccc1` (stereo unspecified), “inactive”.
With `CCN1CCN(Cc2ccc(NC(=O)c3cc(NC(=O)c4cncc(-c5cccs5)c4)cc(OC)c3)cc2C(F)(F)F)CC1` the entry was “inactive”; with `COC(=O)c1ccc(CN2CCCC(CNC(=O)Cc3ccc(OC)cc3)C2)cc1` (stereo unspecified), “inactive”.
With `COC(=O)[C@]1(Cc2ccccc2)N[C@H](CN(C)C(=O)c2ccccc2)[C@@H]2C(=O)N(Cc3ccccc3)C(=O)[C@@H]21` the entry was “inactive”.
As to `COc1ccc(N(CN2C(=O)c3ccccc3C2=O)C(=O)C(C)C)cc1`, the Potency entry was “inactive”.
Turning to `O=[N+]([O-])c1cccc(-c2noc(-c3cccs3)n2)c1`, the Potency result was “inactive”.
Turning to `Cc1cc(C)n(CCCNC(=O)c2ccc(C)o2)n1`, the Potency result was “inactive”.
For `CCCCN(CC(=O)NCc1ccc(F)cc1)C(=O)c1ccco1` the value was “inactive”.
For the compound `Cc1ccccc1OCCC(=O)NNC(=O)c1ccccc1F`, the Potency result was “inactive”.
With `Cc1nc(N2CCN(c3ccc(Cl)cc3)CC2)[nH]c(=O)c1C` the entry was “inactive”.
